Assay results published in PubChem BioAssay AID1578 (Sanford-Burnham Center for Chemical Genomics, 2009).
Among all 290,000 compounds or so, about 3,000 (1%) were called active. Shown is part of a subset that was picked to be rich in actives. A number with no mark means an inactive call. No stated cut-off is given here; in the data, active means inhibition mostly above about 36% (no sharp cut-off); inactive means mostly below about 34%.

Experiment: NOD1 signaling inhibitors, primary screen, cell-based, luminescence, uHTS (AID 1578);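 further: HEK-293T reporter cells stimulated with the NOD1 agonist gamma-tri-DAP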
Settings: NOD1-driven NF-kB luciferase reporter cells, at 4 µM, active compounds read high
`CCCCCCCCCCCCCCCC[n+]1cccc2ccccc21` gave an inhibition of 37.4%. Work on `COc1cc(/C=N/Nc2snc(SC)c2C#N)ccc1O` yielded an inhibition of 63.7%. For `O=C(Nc1cccc(NC(=O)c2cccs2)c1)c1ccc([N+](=O)[O-])o1`, the inhibition was 36.9% (active). `CCN(CC)CC(=O)Nc1cccc(S(=O)(=O)N2CCCC2)c1` gave an inhibition of -15.1%. With `COc1ccc(C2=NN(c3ccccc3)C(c3cccs3)C2)cc1` (stereo not drawn) the inhibition was 46.8% (active). For `Cc1ccc(C(=O)Nc2cnc3ccccc3c2)cc1`, the inhibition was 81.8% (active). `c1ccc(-c2noc(-c3cccnc3)n2)nc1` gave an inhibition of -11.3%. With `COC(=O)c1cc(C)ccc1OCc1ccc([N+](=O)[O-])cc1` the inhibition was -8.7%. For `CCC(C)[C@H](NC(=O)Nc1ccccc1F)C(=O)O` (stereo partly drawn), the inhibition was -12.6%. In the case of `OC(COC(c1ccc(F)cc1)c1ccc(F)cc1)CN1CCCC1` (stereo not drawn), the inhibition is reported as 40.5% (active). In the case of `CCCCCC1=NN2C(=O)CC(=O)N=C2S1`, the inhibition is reported as 11.6%. In the case of `Cc1c(-c2ccccn2)c(=O)[nH]n1-c1ccc(F)cc1`, the inhibition is reported as -25.2%. Work on `CN(C)c1nc2ncn(Cc3ccccc3)c2c(=O)[nH]1` yielded an inhibition of 5.2%. For `Cc1[nH]c2ccccc2c1C(=O)CSC(=S)N1CCOCC1`, the inhibition was 3.9%. Compound `CCOc1ccc(S(=O)(=O)Nc2cc(C)ccn2)c2ccccc12` has an inhibition of 5.2%. With `O=C(CS(=O)c1ccc(C(F)(F)F)cc1[N+](=O)[O-])Oc1ccccc1` (stereo not drawn) the inhibition was 21.2%. Work on `O=C(C1CCN(Cc2cn[nH]c2-c2ccc(F)cc2F)CC1)N1CCOCC1` yielded an inhibition of -5.7%. In the case of `CCN1/C(=C/C=C/C=C/c2sc3ccccc3[n+]2CC)Sc2ccccc21`, the inhibition is reported as 66.1%. For `CC1(C)C2CCC1(C)C(OC(=O)C[n+]1ccccc1N)C2` (stereo not drawn), the inhibition was -14.7%. `O=C(CSCC(=O)NC1CC1)Nc1ccc2ccccc2c1` showed an inhibition of -5.8%. Compound `Cc1ccc(C(=O)N/C(=C\c2cccc([N+](=O)[O-])c2)C(=O)OCN2C(=O)c3ccccc3C2=O)cc1` has an inhibition of -36.4%. `O=C(C1=C(O)C(=O)N(c2nccs2)C1c1ccccc1)c1cc2ccccc2o1` (stereo not drawn) gave an inhibition of -8.9%. `COc1cc(Br)cc(/C=C/c2ccc3cccc(O)c3n2)c1OC` showed an inhibition of 23%. With `COc1cc(/C=C(\C#N)C(=O)NC2CCCCC2C)ccc1OS(=O)(=O)c1ccc(C)cc1` (stereo not drawn) the inhibition was 75.9% (active). For `CN(C(=O)c1cnc(N2CCN(c3ncccn3)CC2)c2ccccc12)c1ccc(Cl)cc1`, the inhibition was 14.2%. `CCOc1ccccc1NC(=S)NC(=O)C1CCCCC1` gave an inhibition of -8%. Work on `C=CCn1c(SCCOc2ccc(OC)cc2)nnc1C(C)NC(=O)c1ccc(OC)cc1` (stereo not drawn) yielded an inhibition of 5.8%. `Cc1ccc2c(c1)c1c3n2CCN(C(=O)CCl)C3CCC1` (stereo not drawn) gave an inhibition of 52.3%. Compound `COc1cc2c3c(c1)C1(C(=O)N3C(C)(C)C=C2C)C(C#N)=C(N)Oc2cc(C)oc(=O)c21` (stereo not drawn) has an inhibition of -10.4%. With `CCCCCc1cc(=O)oc2c(C(CCN3CCCCC3)c3ccc4c(c3)OCO4)c(OC)cc(OC)c12` (stereo not drawn) the inhibition was 2.9%. `CC(C)c1cc(C(=O)N/N=C/c2c[nH]c3ccccc23)n[nH]1` showed an inhibition of -15.2%. In the case of `CC(=O)Nc1cc2ccccc2oc1=O`, the inhibition is reported as -32.2%. In the case of `Nc1ccc(-c2nc3ccc(C(=O)O)cc3s2)cc1`, the inhibition is reported as 89.8% (active). For `N#Cc1cc(Cl)c(NCC2CCCO2)cc1C#N` (stereo not drawn), the inhibition was 83.4% (active). Compound `CCOP(=O)(c1ccc(N(C)C)cc1)C(O)c1ccccc1` (stereo not drawn) has an inhibition of -12.2%. With `Cc1ccc(C(=O)c2ccc(O)cc2)cc1C` the inhibition was -29.5%. With `CCOC(=O)CNC(=O)C1Cc2ccccc2CN1S(=O)(=O)c1cccs1` (stereo not drawn) the inhibition was -33%. With `CCOC(=O)CCSc1nc(-c2ccccc2)cc(C(F)(F)F)n1` the inhibition was -31.4%. Work on `Cc1cccc(NC(=O)CSC2=NN3CCCC(=O)N=C3S2)c1C` yielded an inhibition of 7.2%. For `Cc1[nH]nc2c1C(c1cccnc1)N(c1ccc(Br)cc1)C2=O` (stereo not drawn), the inhibition was 43.6% (active). In the case of `CCNc1ccc([N+](=O)[O-])cc1`, the inhibition is reported as -1.6%. Compound `COc1ccccc1Nc1nc(N)nc(CN2CCCCC2)n1` has an inhibition of -0.3%. In the case of `CN1C=C/C(=C\c2cc[n+](C)c3ccccc23)c2ccccc21`, the inhibition is reported as 20.8%. `COC1c2ccccc2C(=O)N1CCc1ccc(Cl)cc1` (stereo not drawn) gave an inhibition of -31.1%. For `Cc1cc(-c2ccc(/C=N/n3cnnc3)o2)ccc1Cl`, the inhibition was 67.4% (active). In the case of `COc1ccc(C(=O)Nn2c(SCC(=O)NCC3CCCO3)nc3ccccc3c2=O)cc1` (stereo not drawn), the inhibition is reported as 64.6% (active). Compound `CCOc1ccc(NC(=O)c2cc(=O)[nH]c3ccccc23)cc1` has an inhibition of -21.6%. With `Cc1[nH]n(-c2ccccc2)c(=O)c1C=Nc1cccc2cccnc12` the inhibition was 45.4%. `CCOC(=O)c1ccc(NC(=O)CSc2nc(N)c(NC(=O)c3ccc(Br)o3)c(=O)[nH]2)cc1` gave an inhibition of -26.5%. Work on `O=C(Nc1cccc(Cl)c1)Nc1cccc(C(=O)O)c1` yielded an inhibition of -9.6%. Compound `Cc1cc(Cl)cc(Cl)c1OCC(=O)NCc1ccco1` has an inhibition of 20.4%. Compound `CCc1cccc(N(C(=O)c2csnn2)C(C(=O)NC2CCCC2)c2cccnc2)c1` (stereo not drawn) has an inhibition of -10.2%. In the case of `Cc1nc(-c2ccc(C(=O)Nc3cccc(Br)c3)cc2)cs1`, the inhibition is reported as 47.3% (active). For `COCCn1c(-c2ccc(OC)cc2)cnc1SCC(=O)Nc1cccc2ccccc12`, the inhibition was -37.9%. Work on `COc1cc(CN2CCCCCC2)cc(OC)c1OC` yielded an inhibition of -23%. With `O=C(NCc1ccccc1)C1=C[C@@H](c2csc3ccccc23)C[C@@H](OCc2ccc(CO)cc2)O1` the inhibition was 43.8% (active). `COc1ccc2[nH]cc(C(=O)CN3CCN(C/C=C/c4ccccc4)CC3)c2c1` gave an inhibition of -1.2%. `Cc1nn(-c2ccccc2)c(C)c1NC(=O)COc1ccc(C#N)cc1` showed an inhibition of -20.8%. Compound `C=CCNC(=S)N/N=C/c1ccc(-c2cccc([N+](=O)[O-])c2)o1` has an inhibition of -8.7%. `FC(F)(F)c1cc(-c2ccccc2)nc(N2CCCCC2)n1` gave an inhibition of 8.3%. In the case of `CN(C)/C=C1\N=C(c2cccnc2Oc2ccc(Cl)cc2)OC1=O`, the inhibition is reported as -11.9%. With `O=C(CCc1nc(-c2ccccc2)no1)NCc1ccco1` the inhibition was 11%. `CCn1c(O)c(C=Nc2ccccc2)sc1=O` gave an inhibition of -27.2%. With `O=C(Nc1ccncc1)Nc1cccc(C(F)(F)F)c1` the inhibition was 3.5%. `COCCCn1c(SCc2ccccc2)nc2cc(OC)c(OC)cc2c1=N` showed an inhibition of 5.9%. With `CCn1c(SCC(=O)N/N=C/c2ccccc2OCC(=O)O)nnc1-c1ccc(C(C)(C)C)cc1` the inhibition was 86.7% (active). In the case of `CS(=O)(=O)c1ccc(S(=O)CC(=O)Oc2ccc(Cl)cc2)c([N+](=O)[O-])c1` (stereo not drawn), the inhibition is reported as 47.4% (active). Compound `Cc1ccnc(NC(=O)Nc2cccc(F)c2)n1` has an inhibition of -65.5%. For `CCOC(=O)C1=C(COC(=O)/C=C/c2ccccc2Cl)NC(=O)NC1C` (stereo not drawn), the inhibition was -17.4%. With `C=C1CCC[C@]2(C)C[C@H]3OC(=O)C(CN(Cc4ccc(OC)c(OC)c4)CC(C)O)[C@H]3CC12` (stereo partly drawn) the inhibition was 33.5% (active). Compound `CCCCN=Cc1c(C)[nH]n(-c2ccccc2)c1=S` has an inhibition of 0.8%. For `CC1(C)CC2CC(C)(CN2c2ncnc3ccc(Br)cc23)C1` (stereo not drawn), the inhibition was 39.1%. Compound `CCOc1ccc(C(=O)Nn2cnnc2)cc1OCC` has an inhibition of -0.7%. Compound `CC(=O)N(CCc1ccccc1C)Cc1cc2ccc(C)cc2[nH]c1=O` has an inhibition of -1%. `COc1ccccc1OCCCC(=O)NC(C)c1ccccc1` (stereo not drawn) showed an inhibition of -14.4%. Compound `O=C(NCCc1csc(-c2ccccc2)n1)c1c(F)cccc1Cl` has an inhibition of -7.4%. For `COc1cc(-c2c(-c3cc(OC)c(OC)c(OC)c3)noc2C)ccc1F`, the inhibition was -21.2%. In the case of `COC(=O)C(CCSC)NS(=O)(=O)c1ccc(Cl)cc1` (stereo not drawn), the inhibition is reported as -19.4%. `CCOC(=O)c1c(NC(=O)N/N=C/c2ccccc2OCC)sc(C(C)=O)c1C` gave an inhibition of -33.7%. `Fc1cccc(/C=N/Nc2ccc3ccccc3n2)c1` showed an inhibition of 2.4%. Compound `CCOC(=O)N1CCN(S(=O)(=O)c2cc(Br)cnc2N)CC1` has an inhibition of 10.4%. With `Cc1ccc(-c2noc(CCCC(=O)NCC3CCCO3)n2)cc1` (stereo not drawn) the inhibition was 8.8%. Compound `CCC(C)NC(=O)c1ccc2nc(Cc3ccc(OC)cc3)oc2c1` (stereo not drawn) has an inhibition of -14.9%. `CC(C)CC(=O)Nc1ncc([N+](=O)[O-])s1` showed an inhibition of 3.6%. With `Cc1ccsc1/C=N/NC(=O)c1cc(-c2ccncc2)nc2ccccc12` the inhibition was 69.5% (active). `Cc1cccc(/C=C2\CCC(=C3SCCCS3)C2=O)c1` showed an inhibition of 21.6%. `CN(C)C=NC(=O)c1cc(C(=O)c2ccccc2Cl)c[nH]1` gave an inhibition of -1.9%. In the case of `COc1ccc(C(=O)Nc2cc(C)on2)cc1[N+](=O)[O-]`, the inhibition is reported as -31.1%. With `CC(C)CSC1=NSC2=NC(=O)/C(=C\c3cccs3)C(=N)N12` the inhibition was 41.8%. `CCOC(=O)Cc1[nH]nc2c1C(c1ccsc1)C(C#N)=C(N)O2` (stereo not drawn) gave an inhibition of -16.3%. In the case of `Cc1cc(C(=O)N/N=C/c2ccc([N+](=O)[O-])o2)c(C)o1`, the inhibition is reported as 1.4%. In the case of `O=C(CN1CCN(C(=O)C2CCCO2)CC1)Nc1ccc(F)cc1` (stereo not drawn), the inhibition is reported as -12%. In the case of `Cc1ccc2nc(Cl)c(/C=C/C(=O)c3ccco3)cc2c1`, the inhibition is reported as -0.1%. For `CCN(CC)C1CCN(C(=O)CCn2nnnc2CN2CCOCC2)C1` (stereo not drawn), the inhibition was -54.3%. With `Cc1ccccc1CC(=O)N1CC(C)OC(C)C1` (stereo not drawn) the inhibition was -15.5%. For `COc1cccc(CNC(=O)CCl)c1`, the inhibition was 73.9% (active). In the case of `Cc1ccccc1C(=O)Nc1c(C)[nH]c(=O)[nH]c1=O`, the inhibition is reported as -1.1%. With `Cn1c2ccccc2c(=O)c2cc(C#CC3(O)CCCCC3)ccc21` the inhibition was 35%.
